# From paper PMC4336329 (PLoS ONE, 2015)
# About 14,000 (4.5%) of roughly 310,000 compounds showed an effect of 50% or more. Effects have a minus sign here. This excerpt belongs to a sample that is enriched for strong results.
# Molecular target: human ether-à-go-go-related gene (hERG) potassium channel (human, UniProt Q12809)
# Test: primary screen, population patch clamp on CHO cells stably expressing hERG; higher = less effect of the substance
# 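Also: peak tail current of the secondary pulse compared with the same well before compound.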
# Sequence of human ether-à-go-go-related gene (hERG) potassium channel (Q12809 whole entry, looked up): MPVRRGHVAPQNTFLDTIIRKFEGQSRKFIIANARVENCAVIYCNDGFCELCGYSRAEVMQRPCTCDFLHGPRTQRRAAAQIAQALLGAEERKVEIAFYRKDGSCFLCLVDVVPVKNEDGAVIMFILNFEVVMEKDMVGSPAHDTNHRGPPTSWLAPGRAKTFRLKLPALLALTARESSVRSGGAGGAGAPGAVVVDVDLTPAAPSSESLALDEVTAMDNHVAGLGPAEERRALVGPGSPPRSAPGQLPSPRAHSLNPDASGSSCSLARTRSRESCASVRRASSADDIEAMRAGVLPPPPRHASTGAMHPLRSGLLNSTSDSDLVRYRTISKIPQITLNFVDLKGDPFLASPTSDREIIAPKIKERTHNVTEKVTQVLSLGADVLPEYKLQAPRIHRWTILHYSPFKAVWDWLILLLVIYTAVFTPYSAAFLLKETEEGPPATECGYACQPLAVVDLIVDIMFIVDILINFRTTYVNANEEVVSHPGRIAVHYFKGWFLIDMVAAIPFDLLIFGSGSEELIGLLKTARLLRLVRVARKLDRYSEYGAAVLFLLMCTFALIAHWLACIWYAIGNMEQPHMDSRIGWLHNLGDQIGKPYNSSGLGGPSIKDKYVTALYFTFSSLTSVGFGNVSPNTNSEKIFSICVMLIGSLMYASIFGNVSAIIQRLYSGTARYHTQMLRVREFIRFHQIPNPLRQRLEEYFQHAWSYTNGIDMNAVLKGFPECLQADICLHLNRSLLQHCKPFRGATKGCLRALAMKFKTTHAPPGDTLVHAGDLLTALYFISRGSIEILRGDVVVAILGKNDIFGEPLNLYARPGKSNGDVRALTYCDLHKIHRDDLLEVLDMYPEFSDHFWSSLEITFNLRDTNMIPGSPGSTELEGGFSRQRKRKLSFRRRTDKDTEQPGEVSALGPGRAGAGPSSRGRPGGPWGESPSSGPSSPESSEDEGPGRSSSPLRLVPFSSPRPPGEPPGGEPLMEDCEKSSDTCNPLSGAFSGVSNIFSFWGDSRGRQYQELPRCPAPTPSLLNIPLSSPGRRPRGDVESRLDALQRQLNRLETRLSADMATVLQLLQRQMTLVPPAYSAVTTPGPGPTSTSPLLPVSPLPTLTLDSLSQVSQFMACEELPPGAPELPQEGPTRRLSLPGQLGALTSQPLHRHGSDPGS
row,Compound,"hERG current change (%, negative = inhibition) at 10uM [%]"
1,Nc1cc(N)nc(SCC(=O)Nc2ccccc2N2CCOCC2)n1,2.73
2,CCOc1ccc(NC(=O)CN2CCc3ccccc3C2)cc1,-6.01
3,CCOc1ccc(OCc2ccc(C(=O)N(CC)CC)cc2)cc1,2.22
4,COc1ccc(S(=O)(=O)NCC2CCCN(Cc3ccccc3C)C2)cc1 (centres unmarked),-12.3
5,COc1ccc(Cc2nnc(SCC(=O)NCc3ccco3)o2)cc1,8.75
6,CS(=O)(=O)Nc1ccccc1C(=O)NCc1ccco1,-2.03
7,CC(C)c1cc(C(=O)O)n(-c2ccccc2)n1,12.1
8,O=C(CN1C(=O)CSc2ncccc21)Nc1cccc(Cl)c1,-25.4
9,COc1cc2cc(CN(CCc3cccc(C)c3)C(=S)NCCCN3CCOCC3)c(=O)[nH]c2cc1OC,-66.9
10,CCC1=Nc2ccc(Br)cc2C(c2ccccc2)N1CC(=O)OC (centres unmarked),-59.1
11,CN1CCN(NC(=O)c2ccc(Cl)cc2Cl)CC1,0.116
12,O=C(NCCNC(=O)c1ccc(F)cc1)c1ccc(F)cc1,0.397
13,N#C/C(=C/c1cc(Br)cs1)C(=O)NCC1CCCO1 (centres unmarked),-14.8
14,O=C(NC1CCCCC1)C(c1ccncc1)N(Cc1ccccc1)C(=O)c1ccc(-c2ccccc2)[nH]1 (centres unmarked),4.6
15,CC(C)n1c(SCC(=O)Nc2ccc(F)cc2)nnc1C1CC1,-50.1
16,Cc1ccc(NC(=O)C(CC(C)C)NC(=O)C2CCC(C)CC2)nc1 (centres unmarked),-6.68
17,CCN1CCN(CC(=O)c2ccc(C)cc2)CC1,8.76
18,Cl.c1ccc(COc2ccccc2CNCc2cccnc2)cc1,-8.89
19,O=C(c1ccc(-c2ccccc2Cl)o1)N1CCN(S(=O)(=O)c2cccs2)CC1,15.9
20,CNS(=O)(=O)c1cccc(C(=O)OCC(=O)NCCCc2ccccc2)c1,-5.42
21,Cc1cc(Cl)ccc1C1=CC(=O)C[C@H](c2ccc(F)cc2)C1,15.7
22,COc1cccc(CC2(CO)CCCN(Cc3cn[nH]c3-c3cc(C)ccc3C)C2)c1 (centres unmarked),-59.2
23,NC(=O)Cn1cc(C(=O)C(=O)N2CCOCC2)c2ccccc21,1.6

row,Compound,"hERG current change (%, negative = inhibition) at 10uM [%]"
1,COc1ccc(C(=O)N2CCN(c3ccc(F)cc3)CC2)cc1S(=O)(=O)NC1CC1,-59.2
2,Cc1cccn2c(=O)c3cc(C(=O)NC4CCCCC4C)n(C)c3nc12 (centres unmarked),13.7
3,CN(C)c1ccc(/C=N/N(CCO)C2=NS(=O)(=O)c3ccccc32)cc1,21.8
4,CC1CCN(S(=O)(=O)c2ccc3c(c2)N(CC(=O)NCCCN2CCCCC2)C(=O)CS3)CC1,-10.6
5,O=C(Cc1coc2cc3c(cc12)CCC3)NCC1(N2CCCCC2)CCCCC1,-76.9
6,COc1ccc(C(=O)[C@H]2[C@H]3C(=O)N(c4ccccc4)C(=O)[C@H]3C3C=CC=NN32)cc1 (some centres unmarked),4.94
7,Cc1ccccc1N1CCN(C2CCCN(C(=O)c3ccccn3)C2)CC1 (centres unmarked),-9.78
8,CC1(c2ccccc2)NC(=O)N(CC(=O)Nc2ccc(Cl)c(S(=O)(=O)N3CCCCC3)c2)C1=O (centres unmarked),-8.09
9,CC(C)C(c1nnnn1Cc1ccc(F)cc1)N1CCN(C(=O)c2ccco2)CC1 (centres unmarked),-49.1
10,COc1ccc(S(=O)(=O)CCC(=O)N2CCN(c3ccc(C(C)=O)cc3)CC2)cc1,-45.9
11,COc1ccc(N2C(=O)NC(=O)/C(=C/c3cccc(OC(=O)c4cccs4)c3)C2=O)cc1Cl,-2.57
12,Fc1ccc(-n2c(Cc3ccccc3)nnc2SCc2nc(-c3ccc(Cl)cc3)no2)cc1,-1.6
13,CCOC(=O)c1cnc2c(Cl)c(Cl)ccc2c1N1CCN(C)CC1.Cl,-55.5
14,Cc1ccc(-c2nnn(CC(=O)N(Cc3cccs3)C(C(=O)NC(C)(C)C)c3ccco3)n2)o1 (centres unmarked),14.4
15,O=C([O-])c1cc(=O)[nH]c2ccc(S(=O)(=O)Nc3ccc(F)cc3)cc12.[K+],23.5
16,CC12CCC(=O)N1C(C(=O)Nc1cccc(S(=O)(=O)N3CCCCCC3)c1)CS2 (centres unmarked),-69.8
17,Cc1cccc(C(=O)NCC(=O)N2CCN(S(=O)(=O)/C=C/c3ccccc3)CC2)c1,-18.5
18,Cc1cc([N+](=O)[O-])nn1CCCC(=O)NCc1ccc(F)cc1,-0.962
19,O=C(COC(=O)C1CCN(S(=O)(=O)c2cc([N+](=O)[O-])ccc2Cl)CC1)Nc1ncc(Cl)cc1Cl,-57.6
20,Cc1ccc(NC(=O)C(C)Sc2nnc(-c3cccnc3)o2)cc1 (centres unmarked),11.9
21,CC(C)(C)c1ccc(C(=O)NCCC(=O)Nc2cc(Cl)ccc2N2CCOCC2)cc1,-2.31
22,CC(C)(C)C(=O)N1CCN(c2ccc(Cl)cc2[N+](=O)[O-])CC1,-39.3
23,COc1ccc(CCNC(=O)C2CC(c3ccc([N+](=O)[O-])cc3)=NO2)cc1 (centres unmarked),-61.6

row,Compound,"hERG current change (%, negative = inhibition) at 10uM [%]"
1,COc1ccc(NC(=O)c2nn(C34CC5CC(CC(C5)C3)C4)cc2[N+](=O)[O-])cc1,-0.0263
2,Cc1ccc(NC(=S)NC2CC3CCCC(C2)N3Cc2cccs2)cc1 (centres unmarked),-56.5
3,Cc1ccccc1NC(=O)C1=CC=CN2CCS(=O)(=O)N=C12,-11.7
4,Cc1[nH]nc2c1C(c1cccs1)C(C#N)=C(N)O2 (centres unmarked),5.07
5,O=C(COC(=O)c1cc([N+](=O)[O-])ccc1N1CCOCC1)Nc1c(Cl)cccc1Cl,-5.53
6,COc1ccc(CCN(Cc2cc3cc(C)ccc3[nH]c2=O)C(C)=O)cc1OC,-6.87
7,COc1ccc(NS(=O)(=O)c2cccc(C(=O)N3CCN(Cc4ccc5c(c4)OCO5)CC3)c2)cc1,-76.8
8,CCOC(=O)C1=NN(C(=O)Cc2ccccc2)C(O)(C(C)(C)C)C1 (centres unmarked),9.74
9,CC(C)N1CC23C=CC(O2)C(C(=O)OCc2ccccc2)C3C1=O (centres unmarked),3.29
10,CCC(C)NS(=O)(=O)c1ccc(NC(=O)c2ccc([N+](=O)[O-])cc2Cl)cc1 (centres unmarked),-88.7
11,CN(C)CCNC(=O)NC(=O)c1ccc(Cl)cc1,-14.7
12,CN(C)CCCNc1nc(-c2ccccc2)nc2ccccc12.Cl,-13.5
13,COc1ccc(/C=C(/NC(=O)c2ccc([N+](=O)[O-])cc2)C(=O)NC(C)(C)C)cc1,-40.8
14,COc1ccc(CNC(=O)C2CCCN(S(=O)(=O)c3ccc4c(c3)CCCN4C(C)=O)C2)cc1 (centres unmarked),4.76
15,COCCn1c(C)cc(C(=O)CSc2ccc(NC(C)=O)cc2)c1C,12.4
16,CCCCCCCNC(=O)C1(CC2CC(c3cccc(Br)c3)=NO2)CCN(C(=O)CCCCCBr)CC1 (centres unmarked),-82.7
17,CC(C)[C@H](NC(=O)OC(C)(C)C)C(=O)N1CCC(C(=O)N[C@@H](C)C(=O)Nc2ccc(F)cc2)CC1,10.7
18,CCC(=O)c1ccc(N2CCN(C(=O)c3ccc(Br)cc3)CC2)c(F)c1,-16
19,CC1(c2nnc(-c3ccccc3)o2)CC(c2ccc([N+](=O)[O-])cc2)=NO1 (centres unmarked),4.53
20,CC12CCC(=O)N1C(C(=O)Nc1ccc(SC(F)F)cc1)CS2 (centres unmarked),-57.6
21,CCN(CC)CCn1c2c(c(SCC(=O)NCc3ccccc3)nc1=O)CCC2,-38.7
22,COc1ccc(OC)c(-n2c(SCC(C)=O)nnc2-c2cccc(S(=O)(=O)N(C)C)c2)c1,-16.9
23,Cn1nc(NC(=O)C2CCC2C(=O)O)c2c(F)cccc21 (centres unmarked),-0.347

row,Compound,"hERG current change (%, negative = inhibition) at 10uM [%]"
1,O=C(O)CCC(=O)N1CCN(c2cccc(Cl)c2)CC1,12
2,CC(C)C[C@H](NC(=O)C1CC(=O)N(c2ccc3c(c2)OCO3)C1)C(=O)NC1CCCCC1 (some centres unmarked),22.4
3,Cl.O=c1[nH]c2ccccc2n1CCCN1CCCCC1,16.5
4,CCc1ccc(/C=C2/Sc3ccccc3N(CC(=O)NCCCN3CCOCC3)C2=O)cc1,-41.3
5,COC(=O)c1ccc(C(=O)NC2CCCc3c2cnn3-c2ccc(C)c(C)c2)cc1 (centres unmarked),6.54
6,COc1ccccc1NC(=O)c1ccc([N+](=O)[O-])cc1[N+](=O)[O-],-19.6
7,CC(=O)Nc1ccc(Nc2ncnc3c2cnn3-c2ccccc2)cc1,12.9
8,O=C(NC1CC2CCCC(C1)N2C(=O)Nc1ccccc1)C1CC1 (centres unmarked),6.44
9,O=C(Nc1ccn(-c2ccccc2)n1)c1ccccc1Br,-66
10,Cc1ccccc1-n1c(C)c(C#N)c(=O)c(-[n+]2ccccc2)c1[S-],23.4
11,CCc1ccc(NC(=O)Nn2cnnc2)cc1,23.7
12,O=C(CCSc1ccc(Cl)cc1)NCc1ccncc1,-32.7
13,c1ccc(N2CCN(c3nnnn3-c3ccccc3)CC2)cc1,-11.2
14,COc1ccc(N2CCN(C(=O)CCCSc3nc4ccccc4[nH]3)CC2)cc1,-62.3
15,CCCCSc1nc(CCC)cc(=O)[nH]1,-7.39
16,NC(=O)C1CCN(c2ccc(C(F)(F)F)cc2[N+](=O)[O-])CC1,-20.1
17,CC(=O)N/C(=C\c1ccccc1)C(=O)N1CCOCC1,20.1
18,O[C@H]1c2ccccc2[C@H](Cc2cncs2)[C@@H]1Br,0.746
19,CCN(Cc1ccccc1)C(=O)c1ccc(N(C)S(=O)(=O)c2ccc(C)cc2)cc1,-38.7
20,COc1cccc2cc(/C(=N/O)c3ccc(Br)cc3)oc12,5.41
